Source: PubChem
Most compounds without a hit are left out; they make up all but 8.5% or so of the library.
Sfp PPTase inh = blocks B. subtilis Sfp PPTase activity; 3.5% of 310,000 active; Biochemical Sfp PPTase activity, qHTS; Q9F4F7; Potency, µM, for the others: largest response in the series, negative = inhibition, most hits filed as inhibitors; active = well fitted curve in the direction sought with a large enough effect; inconclusive = small, poorly fitted or top-dose-only effect, or another doubt; inactive = no such curve, though single readings can be large; an effect the other way counts as inactive or inconclusive;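 also: the enzyme is Sfp with the accession as filed and its product quenches rhodamine fluorescence; potency is read from the fitted curve at half-maximal effect; 0% = enzyme reaction without inhibitor and -100% = no enzyme wells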
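With Hepes-Na pH 7.6 buffer containing 10 mM MgCl2, Sfp (15 nM) modified BHQ-2-YbbR (12.5 uM) using rhodamine-CoA (5 uM). Two reads 30 minutes apart at 525/598 nm yielded each well's rate.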
KDM4E inh = inhibitors of human JMJD2E histone demethylase | B2RXH2 | JMJD2E catalytic domain, FDH-coupled NADH fluorescence (FDH is formaldehyde dehydrogenase) | Potency, µM (doses to about 57.1 µM), inactives show top-dose activity change, negative = inhibition, usual class: inhibitors | 1.6% of 230,000 active | AID 2147;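 also: potency is read from the fitted curve at half-maximal effect; 0% = wells with enzyme and -100% = buffer wells without enzyme; nearly all actives have a fitted effect of over 50% in size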
Target sequence (B2RXH2 1-337 limits assumed): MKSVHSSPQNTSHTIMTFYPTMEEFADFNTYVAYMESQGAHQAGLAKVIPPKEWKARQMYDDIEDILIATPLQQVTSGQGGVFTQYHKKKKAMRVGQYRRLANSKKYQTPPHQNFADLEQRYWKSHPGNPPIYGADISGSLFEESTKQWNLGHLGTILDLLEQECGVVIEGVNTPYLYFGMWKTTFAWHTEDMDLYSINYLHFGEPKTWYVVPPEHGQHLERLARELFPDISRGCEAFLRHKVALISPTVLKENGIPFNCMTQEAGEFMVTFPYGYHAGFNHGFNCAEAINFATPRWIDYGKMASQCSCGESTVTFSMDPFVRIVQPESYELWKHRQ
NPSR antagonist = neuropeptide S receptor (human) antagonism, cAMP; 1% of 220,000 active; Q6W5P4; AID 1461; Potency, µM (titrated, usually from 38.3 µM), inactives show at the top dose activity change, negative = inhibition, usual class: inhibitors; CHO-NPSR cells, cAMP TR-FRET, antagonist mode; active = well fitted curve in the direction sought with a large enough effect; inconclusive = small, poorly fitted or top-dose-only effect, or another doubt; inactive = no such curve, though single readings can be large; an effect the other way counts as inactive or inconclusive; also: potency is read from the fitted curve at half-maximal effect; nearly all actives have a fitted effect of over 50% in size
RGS12 GoLoco inh = RGS12 GoLoco-Gai1 interaction inhibition. Gai1:RGS12 GoLoco peptide FP, rhodamine, 10 min. AID 880. 0.44% of 230,000 active. Potency, µM (highest dose often 61.6 µM), for the others: at the highest dose activity, negative = inhibition, actives largely listed as inhibitors. P63096; active = well fitted inhibition curve with a large enough effect, not every such curve was filed as active; inactive = no such curve, though single readings can be large or run the other way; also: potency is read from the fitted curve at half-maximal effect; nearly all actives have a fitted effect of over 30% in size
Target sequence (P63096 whole entry, looked up): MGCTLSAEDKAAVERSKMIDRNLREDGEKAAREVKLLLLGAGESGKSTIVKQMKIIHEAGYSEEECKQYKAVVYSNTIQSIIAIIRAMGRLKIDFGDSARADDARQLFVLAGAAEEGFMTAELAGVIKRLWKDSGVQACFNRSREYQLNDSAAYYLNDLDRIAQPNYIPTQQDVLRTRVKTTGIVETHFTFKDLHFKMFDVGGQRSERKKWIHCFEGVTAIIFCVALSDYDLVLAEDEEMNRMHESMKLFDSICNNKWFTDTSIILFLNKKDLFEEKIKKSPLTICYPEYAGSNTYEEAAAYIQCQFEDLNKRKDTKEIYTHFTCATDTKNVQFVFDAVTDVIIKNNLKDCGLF
FBPA coupling cs = inhibits coupling enzyme system, counter-screen for aldolase hits; activity change, negative = inhibition, % at 58.2 µM, hits read low; coupling enzyme system counterscreen, AmpLite Red fluorescence; 0.67% of 290,000 active; AID 2472; in the data active = activity change below about -30%
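Fluorescence at 525 nm excitation and 598 nm emission measured inhibition of the coupled detection system without aldolase. Compounds (at 57.5 uM final) were preincubated 10 min at room temperature with coupling enzyme reagent before a 20 min substrate/AmpLite Red step.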
ALDH1A1 block = ALDH1A1 (human) enzyme inhibition; Potency, µM (top dose mostly 75.3 µM), for the others: at the highest dose activity, negative = inhibition, usual class: inhibitors; Purified ALDH1A1, NADH fluorescence, propionaldehyde substrate; AID 1030; 7.3% of 220,000 active; P00352;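 also: potency is read from the fitted curve at half-maximal effect; plate controls were no enzyme wells and a reference inhibitor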
* marks the source's active call; other numbers are inactive results; ? = inconclusive; / = no result shown; ! = not active in a repeat; [ ] = another dose, or the depositor's remark. Unless noted, calls follow the shape of the dose curve; as a rule, active = well fitted inhibition curve with a large enough effect (not every such curve was filed as active); inconclusive = small, poorly fitted or top-dose-only effect, or another doubt; inactive = no such curve, though single readings can be large or run the other way. Unless noted, % is scaled to controls: 0 for no effect and ±100 for the full control effect.

SMILES	Sfp PPTase inh	KDM4E inh	NPSR antagonist	RGS12 GoLoco inh	FBPA coupling cs	ALDH1A1 block
O=C1CC(c2ccccc2)CC(=O)C1CS(=O)(=O)c1ccccc1 (configuration not stated)	-51%	-15%	-19%	4%	7	11µM*
CCCCNC(=O)C(c1ccc(OCC(=O)OC)c(C(=O)OC)c1)N(CCc1c[nH]c2ccccc12)C(=O)CCCCCN1C(=O)NC(c2ccc(-c3ccccc3)cc2)C(C(=O)OCc2ccccc2)=C1C (configuration not stated)	-6%	?	4%	12%	-1	/
Cc1cccn2c(=O)c(/C=C3\SC(=S)NC3=O)c(NCCCN3CCOCC3)nc12	4µM*	-3%	47%	203%	-4	-2%
CCNC(=S)N/N=C/c1ccc(OCC(=O)Nc2ccc(C)cc2)cc1	1%	-2%	-12%[46.1 µM]	9%	2	12%
CC(C)CC(=O)Nc1ncc([N+](=O)[O-])s1	35µM*	-11%	-3%	5%	-1	/
CC(=O)NCCCc1nc2ccccc2n1Cc1c(F)cccc1Cl	5%	-2%	-12%	12%	0	?
O=[N+]([O-])c1cc(Br)cc(/C=N/n2cnnc2)c1O	18%	12%	-19%	12%	14	?
CNC(=O)C(=O)Nc1c(O)c2ccccc2[nH]c1=O	22µM*	-27%	4%	-3%	1	/
O=c1[nH]cnc2nn(-c3ccccc3)nc12	16%	?	-5%[46.1 µM]	4%	1	?
COc1ccc(C(=O)C(CN2CCCC2)c2ccccc2)cc1 (configuration not stated)	-1%	-5%	-8%[46.1 µM]	6%	0	25µM*
O=C(Nc1ccccc1)c1[nH]ncc1[N+](=O)[O-]	9%	-10%	0%[46.1 µM]	2%	2	0%
COC(=O)c1scc(C)c1NC(=O)/C=C/C(=O)O	13µM*	-2%	-40%	-38%	2	/
CCn1c(C)c2c([n+]1CC)CC(C)(C)CC2=O	-10%	2%	3%[46.1 µM]	11µM*	-1	7%
COc1ccc(NC(=O)c2cc(OCCCN(C)C)nn2Cc2ccccc2)cc1	-16%	/	/	/	0	/
COc1ccc(CN(C(=O)c2ccc(-c3ccccc3)[nH]2)C(C(=O)NC(C)(C)C)c2ccncc2)cc1 (configuration not stated)	45µM*	3%	-53%	81%	-4	?
CC(C)c1ccc(CN2CCSCC2)cc1	-16%	/	/	/	-4	/
COc1ccc(C(=O)CCN2CCN(c3ccccc3F)CC2)cc1	50µM*	2%	-9%	-3%	1	0.13µM*
CC(NC(=O)COc1cccnc1[N+](=O)[O-])c1ccc(Cl)cc1 (configuration not stated)	-11%	/	/	/	-4	/
C#Cc1ccc([C@H]2C=C(C(=O)N3CCOCC3)O[C@@H](OCc3ccc(CO)cc3)C2)cc1	3%	-1%	20%	5%	1	-14%
COc1ccc(OCc2n[nH]c(=S)o2)cc1	-21%	17%	1%[46.1 µM]	-11%	10	10µM*
O=C1C=C(O)c2cccc3cccc1c23	-4%	/	/	/	-5	/
O=C(O)c1ccc2c(c1)C(=O)N([C@H](Cc1cccc3ccccc13)C(=O)O)C2=O	1%	/	/	/	3	/
Cc1ccc(C(=O)NCc2nnc(SCC(=O)Nc3sc4c(c3C#N)CCCC4)n2C)cc1	0%	5%	?	5%	4	14µM*
Cc1nc2sc3c(=O)[nH]nnc3c2c(C)c1Br	-1%	/	/	/	7	/
O=C(Nc1ccccc1)N1CCC(c2ccccc2)C1 (configuration not stated)	7%	8%	-13%[46.1 µM]	-2%	1	3%
SMILES	Sfp PPTase inh	KDM4E inh	NPSR antagonist	RGS12 GoLoco inh	FBPA coupling cs	ALDH1A1 block
NC(=O)c1sc2nc3c(c(-c4ccco4)c2c1N)CCC3	10µM*	-5%	-9%[46.1 µM]	1%	-25	-12%
O=C(Nc1nccs1)c1ccc(-c2ccccc2[N+](=O)[O-])o1	-16%	/	/	/	-4	/
N/C(Cc1cccc2ccccc12)=N\OC(=O)c1ccc(Br)o1	-15%	-8%	-12%	-12%	-4	10µM*
O=C(CSc1nnc(C2COc3ccccc3O2)o1)N1CCN(c2ccccc2)CC1 (configuration not stated)	25%	9%	0%	-9%	0	3%
CN(C)c1cccc(NC(=O)Cc2ccc(F)cc2)c1	-13%	3%	-14%[46.1 µM]	-9%	-17	14µM*
Cc1ccc(N(NC(=O)C(O)(c2ccccc2)c2ccccc2)C(=O)CCl)cc1	-29%	2%	2.5µM*	-3%	4	?
Oc1ccc(-c2csc(Nc3ccccn3)n2)cc1O	45µM*	/	/	/	0	/
Oc1cc(O)c2c(c1)O[C@H](c1ccc(O)c(O)c1)[C@H](O)C2	-2%	11µM*!	/	-2%[21.6 µM]	-1	14%[20.9 µM]
COc1ccc(C(NC(=O)/C=C/c2ccco2)c2ccc(OC)c(OC)c2)cc1 (configuration not stated)	20µM*	-16%	-12%[46.1 µM]	11%	1	20µM*
NC(=O)COC(=O)c1cc([N+](=O)[O-])ccc1NCCO	28%	-2%	-7%	-6%	0	20µM*
CC1=NN=C(c2ccccc2)C(c2c[nH]c3ccccc23)N1O (configuration not stated)	27%	1%	3%	3%	-3	0%
COc1ccc(NC(=O)CN(c2ccccc2F)S(=O)(=O)c2ccc(C)cc2)c(OC)c1	12%	/	/	/	3	/
CSc1nc(=S)n(-c2ccc([N+](=O)[O-])cc2)c(C)c1C(C)=O	8%	/	/	/	-2	/
Cc1ccc(CNC(=O)CCc2nnc(Cc3ccc(-c4ccccc4)cc3)o2)o1	22µM*	0%	-9%	-1%	2	?
Cc1ccc(C(=O)c2cnc3ccccc3c2-c2ccccc2)cc1	-18%	-3%	?	7%	/	13µM*
CC1(C)CC(=O)C(N=Nc2ccc3ncsc3c2)=C(O)C1	-10%	1%	-1%[46.1 µM]	-7%	3	4.5µM*
CC(C)C1CC(CCNCc2ccc(N(C)C)cc2)(c2ccccc2)CCO1 (configuration not stated)	4%	4%	-24%[46.1 µM]	-11%	0	20µM*
